# From PubChem BioAssay (NCATS)
# Records with an inconclusive call do not appear. Active and inactive are the calls of the source. Unless noted, calls follow the shape of the dose curve; as a rule, active = well fitted curve in the direction sought with a large enough effect; inconclusive = small, poorly fitted or top-dose-only effect, or another doubt; inactive = no such curve, though single readings can be large; an effect the other way counts as inactive or inconclusive.
# How the values were obtained:
# [1] = Cytotoxicity counterscreen for inhibitors of SARS-CoV-2 cell entry (AID 1645845; calls by dose curve; also: nearly all actives have a fitted effect of over 50% in size; also: potency is read from the fitted curve at half-maximal effect); conditions: outcome: dose series up to 57.1 µM unless noted
# In short: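 After a 15 min room-temperature ATPLite 1step step, luminescence reflected ATP remaining in HEK293-ACE2 cells exposed to compound for 1 h plus 48 h at 37 C, with percent activity set by cell and no-cell controls.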
# [2] = Primary qHTS to identify inhibitors of SARS-CoV-2 cell entry (AID 1645846; calls by dose curve; also: nearly all actives have a fitted effect of over 45% in size; also: potency is read from the fitted curve at half-maximal effect); conditions: SARS-CoV-2 pseudovirus cell entry assay, luminescence; activity change, negative = inhibition: at 57.1 µM (top of the series) unless noted
# In short: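 HEK293 cells stably expressing human ACE2, pre-treated 1 h with compound, then infected with MLV particles pseudotyped with Wuhan-Hu-1 spike (C-terminal 19-aa truncation). Luciferase luminescence after 48 h at 37 °C, normalised to spike PP and bald PP.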
# [3] = Primary qHTS for inhibitors of nuclear receptor binding SET domain protein 2 (NSD2) in an isogenic RCH-ACV NSD2 p.E1099K mutant (9B) (AID 1645876); also: nearly all actives have a fitted effect of over 70% in size; also: potency is read from the fitted curve at half-maximal effect
# [4] = Primary qHTS for inhibitors of nuclear receptor binding SET domain protein 2 (NSD2) in an RCH-ACV wild type WT cells (2C) (AID 1645877); also: nearly all actives have a fitted effect of over 70% in size; also: potency is read from the fitted curve at half-maximal effect
# [5] = qHTS assay to identify inhibitors of the type 1 interferon - major histocompatibility complex class I in skeletal muscle: Counter screen cell viability and HiBit confirmation (AID 1347412); conditions: iHSKM muscle cells + IFN-b, HiBiT or CellTiter-Glo, 24 h; for activity change, negative = inhibition: at 45.9 µM (top of the series); also: potency is read from the fitted curve at half-maximal effect; as to activity change, negative = inhibition: % is scaled to controls: 0 for no effect and ±100 for the full control effect; as to all read-outs here: nearly all actives have a fitted effect of over 60% in size
# In short: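 CRISPR HLA-B*08:01-HiBit immortalized human myoblasts (C25cl48) stimulated with 4 ng/ml IFN-beta and compounds (12-point 1:3, top 46 uM final) for 24 h at 37 C. Duplicate plates read by HiBit lytic luminescence or CellTiter Glo ATP.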
# [6] = qHTS for differential inhibitors of proliferation of Plasmodium falciparum line Dd2 (AID 1882); conditions: Potency: Plasmodium falciparum Dd2 proliferation inhibition; also: nearly all actives have a fitted effect of over 65% in size; also: potency is read from the fitted curve at half-maximal effect;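 as to activity change, negative = inhibition: compound exposure of 72 h on infected erythrocytes; plate controls were DMSO vehicle for no effect and 0.29 µM artemisinin for full effect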
# In short: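 RBC culture, 0.3% parasitemia / 2.5% Hct final; cpd added by pin tool in DMSO; 72 h, 37 C, 5% CO2; lysis buffer + SYBR Green I, o/n RT dark; FI 485/535; norm. to artemisinin 0.29 uM and DMSO.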
# [7] = qHTS Assay for Modulators of Human Peripheral Myelin Protein 22 (PMP22) Expression/Activity (AID 1967; active = well fitted curve in the direction sought with a large enough effect in the signal ratio; the % refers to the signal ratio;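 also: 0% = untreated cells and 100% end not stated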)
# In short: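 Mouse MSC80 Schwann cells carrying Pmp22 promoter–green click beetle luciferase plus EF-alpha–red luciferase control, dosed 24 h at 37 °C. Dual-filter luminescence, overlap-corrected; %Activity from green/red ratio normalised to untreated cells, concentration-response curves fitted.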
# [8] = qHTS for differential inhibitors of proliferation of Plasmodium falciparum line 7G8 (AID 1815);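 also: parasite growth measured after three days of incubation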; also: potency is read from the fitted curve at half-maximal effect;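 as to activity change, negative = inhibition: plate controls were vehicle wells for no effect and reference inhibitor wells for full effect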
# [9] = qHTS for differential inhibitors of proliferation of Plasmodium falciparum line GB4 (AID 1816); conditions: Potency: Plasmodium falciparum GB4 proliferation inhibition;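 also: parasite growth measured after 72 h incubation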; also: potency is read from the fitted curve at half-maximal effect;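 as to activity change, negative = inhibition: 0% = vehicle DMSO and -100% = reference inhibitor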
# [10] = target: RecQ-like DNA helicase BLM (Homo sapiens) (UniProt P54132); experiment: qHTS Validation Assay for Inhibitors of Bloom's syndrome helicase (BLM) (AID 2364);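 also: plate controls were DMSO vehicle for no effect and enzyme-free control for full effect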
# RecQ-like DNA helicase BLM (Homo sapiens), sequence (P54132 whole entry, looked up): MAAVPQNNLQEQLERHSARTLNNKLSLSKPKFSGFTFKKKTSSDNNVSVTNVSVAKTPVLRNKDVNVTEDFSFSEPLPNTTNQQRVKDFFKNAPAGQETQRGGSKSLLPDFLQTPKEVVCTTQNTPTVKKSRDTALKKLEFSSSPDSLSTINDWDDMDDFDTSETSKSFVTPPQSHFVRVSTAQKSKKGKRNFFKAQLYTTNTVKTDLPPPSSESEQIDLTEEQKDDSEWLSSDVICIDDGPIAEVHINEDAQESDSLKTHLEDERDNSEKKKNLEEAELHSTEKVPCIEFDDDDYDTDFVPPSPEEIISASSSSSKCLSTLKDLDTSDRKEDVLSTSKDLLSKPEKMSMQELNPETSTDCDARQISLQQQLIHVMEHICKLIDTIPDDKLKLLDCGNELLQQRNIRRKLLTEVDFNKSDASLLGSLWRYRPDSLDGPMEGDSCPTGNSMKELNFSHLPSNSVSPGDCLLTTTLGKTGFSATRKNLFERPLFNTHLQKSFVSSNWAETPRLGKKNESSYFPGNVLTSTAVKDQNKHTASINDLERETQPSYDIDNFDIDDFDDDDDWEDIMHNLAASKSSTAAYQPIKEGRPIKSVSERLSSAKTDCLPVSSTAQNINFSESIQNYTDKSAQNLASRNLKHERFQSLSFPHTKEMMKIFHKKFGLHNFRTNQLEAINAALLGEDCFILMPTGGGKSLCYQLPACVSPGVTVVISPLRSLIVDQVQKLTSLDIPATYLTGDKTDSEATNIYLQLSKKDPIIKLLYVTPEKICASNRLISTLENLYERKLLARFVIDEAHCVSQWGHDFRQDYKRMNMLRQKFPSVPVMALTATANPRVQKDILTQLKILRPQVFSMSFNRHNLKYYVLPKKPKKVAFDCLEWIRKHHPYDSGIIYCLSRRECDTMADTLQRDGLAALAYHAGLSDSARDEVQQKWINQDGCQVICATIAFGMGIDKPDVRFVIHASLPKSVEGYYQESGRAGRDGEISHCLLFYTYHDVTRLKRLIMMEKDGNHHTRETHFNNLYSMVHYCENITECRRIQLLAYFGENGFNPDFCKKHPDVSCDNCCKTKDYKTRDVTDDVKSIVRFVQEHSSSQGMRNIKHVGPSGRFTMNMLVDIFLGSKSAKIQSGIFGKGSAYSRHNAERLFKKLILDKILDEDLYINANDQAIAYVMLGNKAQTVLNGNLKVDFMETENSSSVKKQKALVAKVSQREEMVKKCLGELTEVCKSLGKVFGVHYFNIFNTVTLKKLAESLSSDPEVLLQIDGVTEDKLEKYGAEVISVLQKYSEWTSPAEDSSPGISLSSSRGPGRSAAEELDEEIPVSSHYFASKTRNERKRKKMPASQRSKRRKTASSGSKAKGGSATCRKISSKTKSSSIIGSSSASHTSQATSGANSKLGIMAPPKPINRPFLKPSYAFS
# In short: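 BLM 50 nM in 25 mM Tris-HCl pH 8.0, 5 mM NaCl, 2 mM MgCl2, 1 mM DTT, 0.01% Tween-20, 2.5 ug/ml poly(dI-dC); 15 min cpd preinc, RT. Start: 200 nM forked DNA + 2 mM ATP (final). TAMRA read, 2 reads 2 h apart.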
compound,measurement,setting,value
CC(=O)OC[C@H]1O[C@@H]([S-])[C@H](OC(C)=O)[C@@H](OC(C)=O)[C@@H]1OC(C)=O.CC[PH+](CC)CC.[Au],Potency,[1],3.16 µM (active)
same,Potency,[2],1.26 µM (active)
same,Potency,[3],0.742 µM (active)
same,Potency,[4],0.742 µM (active)
same,Potency,[5]; HiBiT,1.11 µM (active)
C/C=C(\C)C(=O)N[C@@H](c1ccccc1)[C@@H](O)C(=O)O[C@H]1C[C@@]2(O)[C@@H](OC(=O)c3ccccc3)[C@@H]3[C@]4(OC(C)=O)CO[C@@H]4C[C@H](O)[C@@]3(C)C(=O)[C@H](OC(C)=O)C(=C1C)C2(C)C,Potency,[1],inactive
same,"activity change, negative = inhibition",[2],-81.8%
same,Potency,[3],0.0263 µM (active)
same,Potency,[4],0.0263 µM (active)
C=C(C)[C@@H]1CCC(C)=C[C@H]1c1c(O)cc(CCCCC)cc1O,Potency,[1],inactive
same,Potency,[3],18.6 µM (active)
same,Potency,[4],20.9 µM (active)
same,"activity change, negative = inhibition",[5]; Viability,5.14% (inactive)
C[C@@]12OC(=O)[C@]1([C@@H](O)[C@@H]1C=CCCC1)NC(=O)[C@@H]2CCCl,"activity change, negative = inhibition",[2],-97.7%
same,Potency,[3],0.118 µM (active)
same,Potency,[4],0.105 µM (active)
same,Potency,[5]; HiBiT,0.176 µM (active)
CN1C(=O)[C@@H](NC(=O)[C@H](CCC(F)(F)F)[C@H](CCC(F)(F)F)C(N)=O)N=C(c2ccccc2)c2ccccc21,"activity change, negative = inhibition",[2],-8.27%
same,Potency,[3],inactive
same,Potency,[4],inactive
CC(C)(O)/C=C\C(=O)[C@](C)(O)[C@H]1[C@H](O)C[C@]2(C)[C@@H]3CC=C4[C@@H](C=C(O)C(=O)C4(C)C)[C@]3(C)C(=O)C[C@@]12C,Potency,[2],0.794 µM (active)
same,Potency,[3],0.0525 µM (active)
same,Potency,[4],0.0468 µM (active)
same,Potency,[5]; HiBiT,6.25 µM (active)
same,"activity change, negative = inhibition",[5]; Viability,186% (inactive)
CO[C@H]1CCC(O[C@H]2C[C@H]([C@]3(C)CC[C@]4(C[C@H](O)[C@@H](C)[C@@H]([C@@H](C)/C=C(\C)C(=O)[C@H](C)C[C@H](C)C(=O)O)O4)O3)O[C@]3(O[C@@H]([C@H]4O[C@@](O)(CO)[C@H](C)C[C@@H]4C)C[C@@H]3C)[C@@H]2C)O[C@@H]1C (stereo partly specified),Potency,[1],inactive
same,Potency,[3],0.209 µM (active)
same,Potency,[5]; HiBiT,12.5 µM (active)
same,Potency,[5]; Viability,14 µM (active)
Cn1c(COP(=O)(NCCBr)NCCBr)cnc1[N+](=O)[O-],Potency,[1],inactive
same,Potency,[4],18.6 µM (active)
O=C1/C(=C\c2ccccc2)C[C@@]2(O)[C@H]3Cc4ccc(O)c5c4[C@@]2(CCN3CC2CC2)[C@H]1O5,Potency,[5]; HiBiT,3.52 µM (active)
O=C(O)CNC(=O)C1C(=O)N(C2CCCCC2)C(=O)N(C2CCCCC2)C1=O,Potency,[1],inactive
same,"activity change, negative = inhibition",[2],-12.5%
same,Potency,[3],inactive
C[C@]12COC(=O)C[C@@H]1CC[C@@H]1[C@@H]2CC[C@@]2(C)[C@H]1CC[C@]2(C)O,Potency,[1],inactive
same,"activity change, negative = inhibition",[2],-8.16%
C[C@@H]1CC[C@@]2(OC1)O[C@H]1C[C@H]3[C@@H]4CC=C5C[C@@H](O[C@@H]6O[C@H](CO)[C@@H](O[C@@H]7O[C@@H](C)[C@H](O)[C@@H](O)[C@H]7O)[C@H](O)[C@H]6O[C@@H]6O[C@@H](C)[C@H](O)[C@@H](O)[C@H]6O)CC[C@]5(C)[C@H]4CC[C@]3(C)[C@H]1[C@@H]2C,Potency,[1],inactive
same,Potency,[2],12.6 µM (active)
same,Potency,[3],2.35 µM (active)
same,Potency,[4],3.32 µM (active)
same,Potency,[5]; HiBiT,22.2 µM (active)
same,Potency,[5]; Viability,17.6 µM (active)
COC[C@H]1OC(=O)c2coc3c2[C@@]1(C)C1=C(C3=O)[C@@H]2CC[C@H](O)[C@@]2(C)C[C@H]1OC(C)=O,Potency,[1],inactive
same,Potency,[3],13.2 µM (active)
same,Potency,[4],11.8 µM (active)
CCCN1CCC[C@@H](c2cccc(C#N)c2)C1,Potency,[6],inactive
same,outcome,[7],inactive
N#CC(=Cc1ccc(O)c(O)c1)C(N)=S,Potency,[6],inactive
NNCc1cccc(O)c1,Potency,[8],12.6 µM (active)
NC(Cn1ccc(=O)[nH]c1=O)C(=O)O (stereo unspecified),Potency,[8],inactive
same,Potency,[9],inactive
same,Potency,[6],inactive
same,outcome,[7],inactive
C=CCN1CC[C@@]2(C)c3cc(O)ccc3CC1[C@@H]2C,Potency,[8],7.94 µM (active)
same,Potency,[9],12.6 µM (active)
same,outcome,[7],inactive
same,outcome,[10],inactive
CN1CCC23CCCC[C@H]2C1Cc1ccc(O)cc13 (stereo partly specified),Potency,[8],6.31 µM (active)
same,Potency,[6],5.01 µM (active)
same,outcome,[7],inactive
COc1ccc2c(c1O)-c1cccc3c1C(C2)N(C)CC3 (stereo unspecified),Potency,[8],8.91 µM (active)
same,Potency,[9],8.91 µM (active)
same,Potency,[6],11.2 µM (active)
same,outcome,[10],inactive
CCCCN1C2CCC1CC(OC(c1ccc(F)cc1)c1ccc(F)cc1)C2 (stereo unspecified),Potency,[8],2 µM (active)
same,Potency,[9],1.58 µM (active)
same,Potency,[6],3.98 µM (active)
CC1Cc2cc3c(cc2C(c2ccc(N)cc2)=NN1)OCO3 (stereo unspecified),Potency,[8],12.6 µM (active)
C[C@H]1OC[C@@H](C[N+](C)(C)C)O1,Potency,[8],inactive
same,Potency,[9],inactive
same,Potency,[6],inactive
same,outcome,[7],inactive
same,outcome,[10],inactive
CCN(CC)C(=O)N[C@@H]1C[C@@H]2c3cccc4[nH]cc(c34)C[C@H]2N(C)C1,Potency,[8],5.62 µM (active)
same,Potency,[9],6.31 µM (active)
C#CCN(C)C(C)Cc1ccccc1 (stereo unspecified),Potency,[8],inactive
same,Potency,[9],inactive
same,Potency,[6],inactive
same,outcome,[7],inactive
same,outcome,[10],inactive
CCCN(CCC)[C@@H]1CCc2c(F)ccc(O)c2C1,Potency,[8],1.12 µM (active)
same,Potency,[9],0.355 µM (active)
same,Potency,[6],1.41 µM (active)
same,outcome,[10],inactive
CCCN(CCC)C(=O)Cc1c(-c2ccc(Cl)cc2)nc2c(Cl)cc(Cl)cn12,outcome,[7],inactive
NCC#Cc1ccccc1,Potency,[9],inactive
same,Potency,[6],inactive
CCCN1CCC[C@@H]2Cc3n[nH]cc3C[C@H]21,Potency,[9],inactive
same,Potency,[6],inactive
same,outcome,[7],inactive
C/C1=C/C[C@@H](/C(C)=C/c2csc(C)n2)OC(=O)C[C@H](O)C(C)(C)C(=O)[C@H](C)[C@@H](O)[C@@H](C)CCC1,Potency,[1],inactive
same,"activity change, negative = inhibition",[2],-64.3%
same,Potency,[3],0.0525 µM (active)
same,Potency,[4],0.0417 µM (active)
same,"activity change, negative = inhibition",[5]; Viability,-15.3% (inactive)
C[C@]12CC[C@H]3[C@@H](CCC4C[C@H](O)CC[C@@]43C)[C@@H]1CC[C@@H]2O (stereo partly specified),Potency,[8],inactive
same,Potency,[9],inactive
same,Potency,[6],inactive
same,outcome,[7],inactive
same,outcome,[10],inactive
